Entries with a potency or affinity are not part of this list. The source made the active and inactive calls.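 Rule for the calls: active = compound whose fitted half-maximal concentration for signal loss stays within twice its top tested dose in every run; inconclusive = runs not all active and not all inactive; inactive = every run inactive.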
assay: reduction of Shn3 3'UTR firefly luciferase signal, dose response, Schnurri-3 inhibitor project, cell-based, Clone20 osteoblasts, cherry-pick, set 2 (AID 720490); details: Clone20 osteoblast Shn3 3'UTR firefly luciferase, 24 h; series mostly up to 35 µM

outcome, inactive:
CCOC(=O)Cn1c(S(=O)(=O)Cc2ccccc2Cl)nc(-c2ccccc2)c1-c1ccccc1
CCOC(=O)c1cn(CC(=O)Nc2cccc(Cl)c2C)nn1
O=C1S/C(=C\c2ccc(N3CCOCC3)o2)C(=O)N1Cc1c(F)cccc1Cl
CCN(CC)Cc1c(O)ccc2c1O/C(=C\C=C\c1ccccc1)C2=O
